This note sets out measurements from PMC7862700, “An all-to-all approach to the identification of sequence-specific readers for epigenetic DNA modifications on cytosine”.

What all share (experiment): DAPPL (digital affinity profiling via proximity ligation, sequencing); 10 mM Tris-HCl pH 7.5, 50 mM NaCl, 1 mM DTT, 4% glycerol, room temperature, 30 min; GST-TFs on glutathione beads, 16-mer random dsDNA library, 0.1% formaldehyde crosslink after washing; high values mean tight binding
Experiment [1] has as its target T1, FEV (Homo sapiens, UniProt Q99581 1-238).
T1 sequence: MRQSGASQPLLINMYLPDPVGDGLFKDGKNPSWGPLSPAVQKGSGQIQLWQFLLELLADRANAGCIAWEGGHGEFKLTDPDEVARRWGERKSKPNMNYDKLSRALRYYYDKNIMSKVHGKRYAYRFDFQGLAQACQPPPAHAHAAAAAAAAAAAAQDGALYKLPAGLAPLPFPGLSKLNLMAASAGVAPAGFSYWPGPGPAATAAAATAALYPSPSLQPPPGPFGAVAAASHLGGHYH
Conditions: protein: recombinant; tags: N-terminal GST; dsDNA, one strand shown. A digest of the protocol: (§1)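 Human transcription factors fused to GST were expressed in yeast, captured on glutathione beads, given DNA barcodes and pooled with a GST-only negative control. Pools were incubated with 200 nmole of a 16-mer random double-stranded DNA library in Tris/NaCl/DTT/glycerol buffer at room temperature for 30 min. They were then washed, crosslinked with 0.1% formaldehyde, proximity-ligated (BsaI/T4 ligase, 1 h, 37 °C), PCR-amplified and sequenced on an Illumina NextSeq500. Binding signal is each 6-mer's read frequency for a factor divided by its frequency for the GST control.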

The target in experiment [2] is ETV5 (Homo sapiens, UniProt P41161 1-510). The settings on record: protein: recombinant; tags: N-terminal GST; dsDNA, one strand shown. The method in brief: as §1
Chain of ETV5 (P41161 whole entry): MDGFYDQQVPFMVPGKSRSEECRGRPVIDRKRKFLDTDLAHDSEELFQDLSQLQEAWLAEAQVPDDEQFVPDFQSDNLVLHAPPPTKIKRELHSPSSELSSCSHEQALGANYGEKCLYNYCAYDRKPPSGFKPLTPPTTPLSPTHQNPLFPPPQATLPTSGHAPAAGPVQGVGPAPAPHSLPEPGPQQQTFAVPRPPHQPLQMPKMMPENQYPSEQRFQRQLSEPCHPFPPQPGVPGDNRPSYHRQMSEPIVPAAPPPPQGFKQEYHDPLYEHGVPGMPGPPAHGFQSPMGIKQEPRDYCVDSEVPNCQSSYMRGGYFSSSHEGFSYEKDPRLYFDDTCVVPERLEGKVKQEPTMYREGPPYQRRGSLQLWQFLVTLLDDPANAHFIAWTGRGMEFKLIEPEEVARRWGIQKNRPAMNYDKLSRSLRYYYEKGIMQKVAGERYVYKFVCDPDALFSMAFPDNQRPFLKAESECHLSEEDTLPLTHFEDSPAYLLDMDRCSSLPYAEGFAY
In experiment [3] the target is HSF1 (Homo sapiens, UniProt Q00613 1-529). Conditions: protein: recombinant; tags: N-terminal GST; chain copies: 3; dsDNA, one strand shown. The method in brief:
as §1

For experiment [4], the target named is T2, SPIC (Homo sapiens, UniProt Q8N5J4 1-248).
T2 sequence: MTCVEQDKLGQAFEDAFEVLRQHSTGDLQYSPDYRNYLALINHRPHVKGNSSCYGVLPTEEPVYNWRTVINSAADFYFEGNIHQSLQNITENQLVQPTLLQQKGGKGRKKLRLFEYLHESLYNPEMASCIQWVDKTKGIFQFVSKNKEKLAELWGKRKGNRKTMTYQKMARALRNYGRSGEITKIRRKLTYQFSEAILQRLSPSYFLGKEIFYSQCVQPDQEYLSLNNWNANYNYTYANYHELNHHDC
Conditions: protein: recombinant; tags: N-terminal GST; dsDNA, one strand shown. The method in brief: as §1

Experiment [5] deals with ELF4 (Homo sapiens, UniProt Q99607 1-663). Conditions: protein: recombinant; tags: N-terminal GST; dsDNA, one strand shown. A digest of the protocol:
as §1

Experiment [6] has as its target T3, ELK4 (Homo sapiens, UniProt P28324-2 1-405).
T3 sequence: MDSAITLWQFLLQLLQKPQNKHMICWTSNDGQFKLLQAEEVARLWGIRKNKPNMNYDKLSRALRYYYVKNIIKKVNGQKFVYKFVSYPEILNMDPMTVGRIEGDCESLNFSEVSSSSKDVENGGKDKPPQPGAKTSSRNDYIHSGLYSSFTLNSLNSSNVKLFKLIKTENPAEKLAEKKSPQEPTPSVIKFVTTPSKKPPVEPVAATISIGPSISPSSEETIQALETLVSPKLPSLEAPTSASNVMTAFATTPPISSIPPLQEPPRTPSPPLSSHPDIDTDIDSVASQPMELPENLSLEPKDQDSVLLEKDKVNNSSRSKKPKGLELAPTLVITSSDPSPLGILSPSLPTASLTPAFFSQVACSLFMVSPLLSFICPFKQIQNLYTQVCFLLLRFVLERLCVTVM
Conditions: protein: recombinant; tags: N-terminal GST; dsDNA, one strand shown. The method in brief:
as §1

In experiment [7] the target is T4, ETV2 (Homo sapiens, UniProt O00321 1-342).
T4 sequence: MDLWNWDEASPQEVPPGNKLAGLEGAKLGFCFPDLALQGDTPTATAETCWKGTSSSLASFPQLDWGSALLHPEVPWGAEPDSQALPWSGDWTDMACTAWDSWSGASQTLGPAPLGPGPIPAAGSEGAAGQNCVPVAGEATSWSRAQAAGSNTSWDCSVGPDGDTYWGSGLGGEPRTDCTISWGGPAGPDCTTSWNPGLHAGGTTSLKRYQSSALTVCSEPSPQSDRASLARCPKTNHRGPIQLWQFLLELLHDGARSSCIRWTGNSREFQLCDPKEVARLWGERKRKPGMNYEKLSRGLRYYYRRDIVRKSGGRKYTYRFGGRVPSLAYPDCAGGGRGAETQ
Conditions: protein: recombinant; tags: N-terminal GST; dsDNA, one strand shown. A digest of the protocol:
as §1

Experiment [8] addresses T5, ELF3 (Homo sapiens, UniProt P78545 1-371).
T5 sequence: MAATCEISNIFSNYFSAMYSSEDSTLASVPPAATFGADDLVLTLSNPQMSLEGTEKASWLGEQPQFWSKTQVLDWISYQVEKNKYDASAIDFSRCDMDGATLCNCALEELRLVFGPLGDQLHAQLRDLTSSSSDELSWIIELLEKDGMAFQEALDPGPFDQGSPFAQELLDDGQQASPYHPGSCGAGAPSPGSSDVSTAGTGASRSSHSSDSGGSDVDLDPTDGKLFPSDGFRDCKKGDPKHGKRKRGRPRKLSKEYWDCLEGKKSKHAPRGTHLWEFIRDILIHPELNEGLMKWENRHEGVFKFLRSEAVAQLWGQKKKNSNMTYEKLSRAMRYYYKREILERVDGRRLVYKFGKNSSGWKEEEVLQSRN
The settings on record: protein: recombinant; tags: N-terminal GST; dsDNA, one strand shown. A digest of the protocol: as §1

Experiment [9] concerns the target CRX (Homo sapiens, UniProt O43186 1-299). The settings on record: protein: recombinant; tags: N-terminal GST; dsDNA, one strand shown. The method in brief:
as §1

Experiment [10] concerns the target ETV1 (Homo sapiens, UniProt P50549 1-477). The settings on record: protein: recombinant; tags: N-terminal GST; dsDNA, one strand shown. A digest of the protocol:
as §1

Experiment [11] deals with T6, ERF (Homo sapiens, UniProt P50548 1-548).
T6 sequence: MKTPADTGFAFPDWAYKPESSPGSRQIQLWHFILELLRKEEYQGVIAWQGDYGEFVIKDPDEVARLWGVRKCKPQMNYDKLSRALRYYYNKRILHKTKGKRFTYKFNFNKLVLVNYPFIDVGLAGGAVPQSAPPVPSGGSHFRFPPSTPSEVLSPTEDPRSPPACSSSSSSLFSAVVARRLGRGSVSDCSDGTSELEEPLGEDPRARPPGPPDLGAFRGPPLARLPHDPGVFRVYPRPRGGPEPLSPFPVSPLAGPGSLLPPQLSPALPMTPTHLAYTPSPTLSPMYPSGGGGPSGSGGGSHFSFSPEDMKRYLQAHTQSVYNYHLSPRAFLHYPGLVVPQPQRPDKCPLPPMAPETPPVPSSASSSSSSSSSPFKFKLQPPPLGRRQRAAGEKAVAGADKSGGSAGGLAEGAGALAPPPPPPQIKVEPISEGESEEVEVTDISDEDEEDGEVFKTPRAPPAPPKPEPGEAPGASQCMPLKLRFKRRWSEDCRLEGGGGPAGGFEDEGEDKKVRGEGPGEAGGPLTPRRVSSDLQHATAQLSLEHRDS
The settings on record: protein: recombinant; tags: N-terminal GST; dsDNA, one strand shown. The method in brief:
as §1

The target of experiment [12] is T7, ETV3L (Homo sapiens, UniProt Q6ZN32 1-361).
T7 sequence: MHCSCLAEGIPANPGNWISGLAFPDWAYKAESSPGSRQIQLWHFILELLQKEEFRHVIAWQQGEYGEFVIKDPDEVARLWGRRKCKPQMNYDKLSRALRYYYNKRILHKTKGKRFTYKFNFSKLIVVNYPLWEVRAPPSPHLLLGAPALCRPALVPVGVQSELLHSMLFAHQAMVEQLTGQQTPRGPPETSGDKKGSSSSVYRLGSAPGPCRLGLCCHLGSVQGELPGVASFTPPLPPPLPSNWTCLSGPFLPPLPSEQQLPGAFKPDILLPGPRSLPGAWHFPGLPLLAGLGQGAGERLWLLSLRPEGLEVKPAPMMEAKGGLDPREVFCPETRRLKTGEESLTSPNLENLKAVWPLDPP
The settings on record: protein: recombinant; tags: N-terminal GST; dsDNA, one strand shown. The method in brief: as §1

Experiment [13] deals with T8, ETS2 (Homo sapiens, UniProt P15036 1-469).
T8 sequence: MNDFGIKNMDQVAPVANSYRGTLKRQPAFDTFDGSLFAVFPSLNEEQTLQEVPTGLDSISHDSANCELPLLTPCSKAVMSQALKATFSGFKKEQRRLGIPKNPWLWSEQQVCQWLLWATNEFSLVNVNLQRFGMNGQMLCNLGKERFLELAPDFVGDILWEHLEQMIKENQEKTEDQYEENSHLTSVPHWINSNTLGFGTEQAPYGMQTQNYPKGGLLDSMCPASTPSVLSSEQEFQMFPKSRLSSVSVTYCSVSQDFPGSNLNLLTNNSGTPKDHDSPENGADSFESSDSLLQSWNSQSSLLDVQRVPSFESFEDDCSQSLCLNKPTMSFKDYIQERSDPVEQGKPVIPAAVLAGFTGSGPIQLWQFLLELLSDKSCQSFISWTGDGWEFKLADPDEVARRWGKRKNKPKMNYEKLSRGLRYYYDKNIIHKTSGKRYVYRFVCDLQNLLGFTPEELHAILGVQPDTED
The settings on record: protein: recombinant; tags: N-terminal GST; dsDNA, one strand shown. The method in brief:
as §1

The target in experiment [14] is T9, SPDEF (Homo sapiens, UniProt O95238 1-335).
T9 sequence: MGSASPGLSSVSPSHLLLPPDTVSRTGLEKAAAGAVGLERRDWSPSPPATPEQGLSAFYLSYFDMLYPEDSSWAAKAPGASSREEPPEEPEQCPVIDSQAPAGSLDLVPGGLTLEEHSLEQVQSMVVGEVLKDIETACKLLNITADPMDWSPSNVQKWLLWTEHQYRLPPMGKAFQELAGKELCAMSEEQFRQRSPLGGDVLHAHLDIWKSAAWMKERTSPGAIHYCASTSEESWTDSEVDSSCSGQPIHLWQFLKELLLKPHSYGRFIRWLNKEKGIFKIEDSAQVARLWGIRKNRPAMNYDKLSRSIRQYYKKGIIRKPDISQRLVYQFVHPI
Conditions: protein: recombinant; tags: N-terminal GST; dsDNA, one strand shown. A digest of the protocol:
as §1

Experiment [15] has as its target T10, ETV7 (Homo sapiens, UniProt Q9Y603 1-341).
T10 sequence: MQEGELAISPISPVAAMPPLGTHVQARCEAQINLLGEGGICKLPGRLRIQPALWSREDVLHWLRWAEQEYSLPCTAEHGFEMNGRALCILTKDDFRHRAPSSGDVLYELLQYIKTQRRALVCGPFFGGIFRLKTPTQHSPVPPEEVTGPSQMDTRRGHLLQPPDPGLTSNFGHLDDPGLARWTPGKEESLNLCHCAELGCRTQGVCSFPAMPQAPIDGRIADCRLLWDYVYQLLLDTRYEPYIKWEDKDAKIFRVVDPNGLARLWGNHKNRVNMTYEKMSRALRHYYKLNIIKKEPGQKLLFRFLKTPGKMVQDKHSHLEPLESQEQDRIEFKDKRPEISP
Conditions: protein: recombinant; tags: N-terminal GST; dsDNA, one strand shown. The method in brief: as §1

Experiment [16] addresses T11, ELF5 (Homo sapiens, UniProt Q9UKW6-2 1-255).
T11 sequence: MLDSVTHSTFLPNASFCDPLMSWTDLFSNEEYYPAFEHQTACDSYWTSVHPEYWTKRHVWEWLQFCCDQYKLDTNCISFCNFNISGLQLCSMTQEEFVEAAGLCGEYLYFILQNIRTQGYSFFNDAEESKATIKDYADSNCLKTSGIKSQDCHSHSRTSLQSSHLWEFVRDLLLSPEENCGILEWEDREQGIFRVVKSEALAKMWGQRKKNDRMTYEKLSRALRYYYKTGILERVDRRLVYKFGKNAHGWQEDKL
Conditions: protein: recombinant; tags: N-terminal GST; dsDNA, one strand shown. The method in brief: as §1

Experiment [17] addresses T12, ETV3 (Homo sapiens, UniProt P41162-2 1-143).
T12 sequence: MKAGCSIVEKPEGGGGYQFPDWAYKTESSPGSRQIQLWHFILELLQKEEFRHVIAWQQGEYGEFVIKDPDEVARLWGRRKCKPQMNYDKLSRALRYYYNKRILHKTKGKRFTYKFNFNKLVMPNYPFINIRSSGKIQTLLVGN
The settings on record: protein: recombinant; tags: N-terminal GST; dsDNA, one strand shown. A digest of the protocol:
as §1

Experiment [18] deals with ETV6 (Homo sapiens, UniProt P41212 1-452). The settings on record: protein: recombinant; tags: N-terminal GST; dsDNA, one strand shown. The method in brief:
as §1

Chain of CRX (O43186 whole entry): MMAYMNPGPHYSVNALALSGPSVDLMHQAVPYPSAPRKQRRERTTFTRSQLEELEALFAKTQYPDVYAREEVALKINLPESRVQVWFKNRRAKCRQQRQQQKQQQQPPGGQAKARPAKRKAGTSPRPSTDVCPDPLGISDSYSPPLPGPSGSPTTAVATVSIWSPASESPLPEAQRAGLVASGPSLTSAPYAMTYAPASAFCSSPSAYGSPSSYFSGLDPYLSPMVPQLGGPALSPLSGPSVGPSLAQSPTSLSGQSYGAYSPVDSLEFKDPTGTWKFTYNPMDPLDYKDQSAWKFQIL
Chain of ETV1 (P50549 whole entry): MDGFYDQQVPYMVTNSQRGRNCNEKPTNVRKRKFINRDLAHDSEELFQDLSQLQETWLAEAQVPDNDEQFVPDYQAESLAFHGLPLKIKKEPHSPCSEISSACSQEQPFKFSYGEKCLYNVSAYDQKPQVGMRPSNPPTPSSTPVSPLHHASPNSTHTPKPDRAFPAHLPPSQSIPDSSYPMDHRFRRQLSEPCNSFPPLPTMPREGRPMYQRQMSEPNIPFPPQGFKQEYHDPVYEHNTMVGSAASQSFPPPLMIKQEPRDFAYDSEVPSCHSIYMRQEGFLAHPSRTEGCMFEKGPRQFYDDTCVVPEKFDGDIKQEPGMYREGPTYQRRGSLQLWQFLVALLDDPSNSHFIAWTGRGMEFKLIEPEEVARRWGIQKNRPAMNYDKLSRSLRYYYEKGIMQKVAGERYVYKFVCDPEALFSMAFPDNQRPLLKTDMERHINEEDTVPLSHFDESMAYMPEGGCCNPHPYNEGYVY
Chain of HSF1 (Q00613 whole entry): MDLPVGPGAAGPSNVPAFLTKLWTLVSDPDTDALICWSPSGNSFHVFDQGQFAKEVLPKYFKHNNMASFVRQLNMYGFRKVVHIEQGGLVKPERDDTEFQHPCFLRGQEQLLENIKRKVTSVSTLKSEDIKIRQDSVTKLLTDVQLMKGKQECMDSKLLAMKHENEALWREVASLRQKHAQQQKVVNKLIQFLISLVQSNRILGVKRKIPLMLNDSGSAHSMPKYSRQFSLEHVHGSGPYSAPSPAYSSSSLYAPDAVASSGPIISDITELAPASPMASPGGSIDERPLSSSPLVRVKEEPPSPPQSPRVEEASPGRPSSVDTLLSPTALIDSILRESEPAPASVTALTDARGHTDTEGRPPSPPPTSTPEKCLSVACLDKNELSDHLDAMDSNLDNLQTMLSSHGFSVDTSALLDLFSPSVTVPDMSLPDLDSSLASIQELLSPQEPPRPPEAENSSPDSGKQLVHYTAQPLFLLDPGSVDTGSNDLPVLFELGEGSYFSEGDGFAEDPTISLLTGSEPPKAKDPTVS
Chain of ETV6 (P41212 whole entry): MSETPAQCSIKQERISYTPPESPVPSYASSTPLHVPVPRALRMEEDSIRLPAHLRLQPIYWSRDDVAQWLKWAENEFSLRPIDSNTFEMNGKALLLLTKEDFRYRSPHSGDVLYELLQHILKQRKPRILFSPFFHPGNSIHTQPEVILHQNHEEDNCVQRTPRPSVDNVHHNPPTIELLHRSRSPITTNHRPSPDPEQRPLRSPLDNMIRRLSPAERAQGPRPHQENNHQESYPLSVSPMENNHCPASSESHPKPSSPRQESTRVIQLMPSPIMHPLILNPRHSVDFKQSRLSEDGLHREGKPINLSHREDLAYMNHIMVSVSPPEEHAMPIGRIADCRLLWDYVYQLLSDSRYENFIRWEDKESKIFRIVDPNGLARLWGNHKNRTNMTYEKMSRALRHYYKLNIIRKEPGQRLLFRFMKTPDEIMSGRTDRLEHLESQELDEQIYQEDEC
Chain of ELF4 (Q99607 whole entry): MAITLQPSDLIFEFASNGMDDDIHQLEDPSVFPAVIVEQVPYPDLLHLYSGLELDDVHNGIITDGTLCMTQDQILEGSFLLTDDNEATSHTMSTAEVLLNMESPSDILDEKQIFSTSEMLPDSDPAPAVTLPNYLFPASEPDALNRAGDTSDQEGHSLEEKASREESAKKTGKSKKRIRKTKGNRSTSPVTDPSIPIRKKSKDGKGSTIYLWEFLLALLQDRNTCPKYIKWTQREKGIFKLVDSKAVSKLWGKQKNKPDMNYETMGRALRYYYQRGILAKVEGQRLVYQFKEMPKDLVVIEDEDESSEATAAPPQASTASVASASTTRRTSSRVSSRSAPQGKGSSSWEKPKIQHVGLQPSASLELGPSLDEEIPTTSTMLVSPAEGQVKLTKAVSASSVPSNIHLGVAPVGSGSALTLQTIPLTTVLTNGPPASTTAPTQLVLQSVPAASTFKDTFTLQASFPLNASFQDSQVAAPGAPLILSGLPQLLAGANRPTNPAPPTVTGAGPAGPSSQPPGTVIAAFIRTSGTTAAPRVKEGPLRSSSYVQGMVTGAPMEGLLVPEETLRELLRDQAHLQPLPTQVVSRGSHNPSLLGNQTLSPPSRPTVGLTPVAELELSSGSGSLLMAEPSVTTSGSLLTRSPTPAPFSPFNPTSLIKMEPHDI

On to TTTACT, for which the binding signal in experiment [1] is 1.41 fold enrichment (6-mer frequency, TF over GST control); in experiment [2], 1.44 fold enrichment (6-mer frequency, TF over GST control); in experiment [3], 1.69 fold enrichment (6-mer frequency, TF over GST control); in experiment [4], 1.44 fold enrichment (6-mer frequency, TF over GST control); in [5], 1.5 fold enrichment (6-mer frequency, TF over GST control); in experiment [6], 1.66 fold enrichment (6-mer frequency, TF over GST control). In addition, the binding signal in [7] is 1.29 fold enrichment (6-mer frequency, TF over GST control); in experiment [8], 1.65 fold enrichment (6-mer frequency, TF over GST control); in [9] it was 1.95 fold enrichment (6-mer frequency, TF over GST control); in [10], 1.48 fold enrichment (6-mer frequency, TF over GST control); in [11], 1.3 fold enrichment (6-mer frequency, TF over GST control); in [12] it was 1.42 fold enrichment (6-mer frequency, TF over GST control). The binding signal is 1.44 fold enrichment (6-mer frequency, TF over GST control) in experiment [13]; 1.44 fold enrichment (6-mer frequency, TF over GST control) in experiment [14]; 1.57 fold enrichment (6-mer frequency, TF over GST control) in [15]; 1.36 fold enrichment (6-mer frequency, TF over GST control) in [16]; 1.53 fold enrichment (6-mer frequency, TF over GST control) in experiment [17]; 1.44 fold enrichment (6-mer frequency, TF over GST control) in experiment [18].
